Marburg entry inh – Marburg virus entry inhibition; Potency, µM (series often up to 37.8 µM), actives largely listed as inhibitors; hit rate 1.8% among 300,000; AID 540276; Marburg virus pseudotyped entry inhibition, cell reporter; calls by dose curve; tested in HEK293 cells
HCMV antiviral – human cytomegalovirus inhibition; HFF cells, HCMV-luciferase reporter, 72 h; active compounds read low; activity change, negative = inhibition, % at 57.5 µM; hit rate 4.5% among 410,000; AID 1259415; in the data active = activity change below about -60%; inconclusive = no clear call, values can overlap the other calls; inactive = above about -39%
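Compounds were evaluated in HFFs infected with an HCMV luciferase reporter virus (MOI 1 PFU/cell). Luciferase in lysates collected 72 h post infection served as the replication measure.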
FMDV inh – blocks foot and mouth disease virus; hit rate 1.2% among 410,000; Potency, µM (titrated, usually from 57.9 µM), actives largely listed as inhibitors; FMDV antiviral cell-based qHTS; calls by dose curve; tested in HEK293T cells; note: read-out not given here; nearly all actives have a fitted effect of over 45% in size
LASV entry inh – inhibitors of Lassa virus binding or cell entry; Lassa virus pseudotype entry inhibition, cell reporter; Potency, µM (series often up to 37.9 µM), most hits filed as inhibitors; hit rate 1.2% among 300,000; AID 540256; calls by dose curve; tested in HEK293 cells; note: nearly all actives have a fitted effect of over 50% in size
Hits are given with their value. The list is not random: actives were taken first. Their share in the collection is about 6.2%.

For COc1cccc(NC(=O)C2CCN(S(=O)(=O)c3cc(-c4noc(C)n4)ccc3C)CC2)c1 the results were HCMV antiviral -72.4, FMDV inh inconclusive and LASV entry inh inconclusive.
Screening Cc1ccc(C2Nc3ccccc3-n3c(-c4ccccc4)c4c(=O)n(C)c(=O)n(C)c4c32)cc1 (stereo unspecified) returned Marburg entry inh inactive, HCMV antiviral inactive, FMDV inh inconclusive and LASV entry inh inactive.
C=CCN(CC=C)C(=O)c1ccc2nc(Cc3ccc(OC)c(OC)c3)oc2c1 was read as Marburg entry inh inconclusive, HCMV antiviral -62.0, FMDV inh inactive and LASV entry inh inconclusive.
For COc1ccc(OC)c(Nc2nc3ccccc3nc2-n2nc(C)cc2C)c1 the results were Marburg entry inh inactive, HCMV antiviral inactive, FMDV inh inactive and LASV entry inh inactive.
COc1ccc(CNCCC(c2ccc(C)cc2)c2ccco2)cc1 (stereo unspecified) was read as Marburg entry inh 28µM, HCMV antiviral -78, FMDV inh inactive and LASV entry inh inactive.
Nc1nonc1-n1nnc(C(=O)N/N=C/c2cccc(Cl)c2)c1CN1CCCCCC1 was read as HCMV antiviral inactive and FMDV inh inactive.
For CC(C)CNC(=S)Nc1ccc(Oc2ccccc2)cc1 the results were Marburg entry inh inconclusive, HCMV antiviral -63, FMDV inh inactive and LASV entry inh inactive.
`NC(=O)c1ccc(N=Cc2ccc([N+](=O)[O-])s2)cc1` gave Marburg entry inh inconclusive, HCMV antiviral -97.5, FMDV inh inconclusive and LASV entry inh inconclusive.
CC1CCN(C(=O)C2CCCN(S(=O)(=O)c3cccc4nsnc34)C2)CC1 (stereo unspecified) was read as Marburg entry inh inactive, HCMV antiviral inactive, FMDV inh inactive and LASV entry inh inactive.
Screening CC(C)N1CCN(C(=O)c2cnn(-c3nccc(-c4ccc5c(c4)OCO5)n3)c2-c2ccco2)CC1 returned FMDV inh inactive.
Cc1cccc(C(=O)N[C@H]2CC[C@@H](n3cc(C(=O)N4CCCC4)nn3)CC2)c1 was read as FMDV inh inactive.
`O=C(OC1Cc2c(O)cc(O)cc2OC1c1cc(O)c(O)c(O)c1)c1cc(O)c(O)c(O)c1` (stereo unspecified) gave FMDV inh inactive.
For CC1CCCCN1S(=O)(=O)c1ccc(C(=O)Nc2nnc(-c3ccncc3)o2)cc1 (stereo unspecified) the results were Marburg entry inh inconclusive, HCMV antiviral -70.8, FMDV inh inactive and LASV entry inh inconclusive.
CC(NS(=O)(=O)c1ccc(Br)cc1)C(=O)NCc1ccco1 (stereo unspecified) was read as Marburg entry inh inactive, HCMV antiviral -73, FMDV inh inactive and LASV entry inh inactive.
Screening Cn1cccc1C(=O)N1CCC[C@@]2(CCN(c3ccncc3)C2)C1 returned FMDV inh inactive.
For CCOc1ccc(N(C(=O)c2snc(C(N)=O)c2N)C(C(=O)NCC2CCCO2)c2ccco2)cc1 (stereo unspecified) the results were Marburg entry inh 12.6µM, HCMV antiviral inactive, FMDV inh inactive and LASV entry inh inconclusive.
Screening CC(C)CC(=O)NC(=S)Nc1ccc(S(=O)(=O)Nc2nccs2)cc1 returned Marburg entry inh inactive, HCMV antiviral -70.6, FMDV inh inactive and LASV entry inh inactive.
Screening Oc1cccc(Nc2cc(-c3ccccc3)ncn2)c1 returned Marburg entry inh inactive, HCMV antiviral inactive, FMDV inh inactive and LASV entry inh inactive.
For CCCCN1C(=O)C(CC(=O)NCc2ccco2)CC(C(=O)N2CCCCCC2)=C1C (stereo unspecified) the results were HCMV antiviral inactive and FMDV inh inactive.
Screening COC(=O)c1ccc(OC)c(CN2CCCN(Cc3ccc(C)cc3)S2(=O)=O)c1 returned HCMV antiviral active, FMDV inh inactive and LASV entry inh inactive.
Screening COc1ccccc1C(=O)N[C@@H]1c2ccccc2C2(CCN(C(=O)c3ccnn3C)CC2)[C@H]1OC returned FMDV inh inactive.
`Cc1ccccc1OCC(=O)Nc1ccc(OCc2cc(=O)n3ccccc3n2)cc1` gave HCMV antiviral inactive, FMDV inh inactive and LASV entry inh inactive.
For O=Cc1s/c(=N\S(=O)(=O)c2ccccc2)n(CCCCl)c1Cl the results were Marburg entry inh inconclusive, HCMV antiviral -107.9, FMDV inh 7.94µM and LASV entry inh inconclusive.
CCOC(=O)c1[nH]c(C)c(C(=O)NCc2ccccc2Cl)c1C was read as Marburg entry inh inconclusive, HCMV antiviral inactive, FMDV inh inactive and LASV entry inh inactive.
Screening OC(c1cc(-c2ccc(C(F)(F)F)cc2)nc(C(F)(F)F)c1)C1CCCCN1 (stereo unspecified) returned HCMV antiviral -102 and FMDV inh inconclusive.
